The text below walks through data of PubChem BioAssay (NCATS).

Inconclusive results are not listed. A number with no mark means an inactive call. The source made the active and inactive calls. The call rests on the fitted dose curve; in most records, active means well fitted curve in the direction sought with a large enough effect; inconclusive means small, poorly fitted or top-dose-only effect, or another doubt; inactive means no such curve, though single readings can be large; an effect the other way counts as inactive or inconclusive.

A short description of one test: qHTS for Inhibitors of Plasmodium falciparum (7G8) proliferation (AID 504316). Further: nearly all actives have a fitted effect of over 65% in size. Further: potency means the concentration at half of the fitted maximal effect.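 On activity change, negative = inhibition: 0% = DMSO vehicle and -100% = 0.29 µM artemisinin full kill.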 As to conditions: P. falciparum 7G8 in erythrocytes, SYBR Green DNA, 72 h; series mostly up to 6.7 µM; activity change, negative = inhibition: at the top concentration. The gist of the method: (§1)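 Parasite growth measured as SYBR Green DNA fluorescence (ex 485, em 535 nm) after overnight lysis following 72 h culture at 37 °C, 0.3% parasitemia, 2.5% hematocrit. Values normalized against DMSO and 0.29 uM artemisinin controls, with plate-stack correction.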
Take `COC(=O)N[C@@H](c1ccccc1)[C@]1(C(=O)OC)CCCC1=O`: the “activity change, negative = inhibition” value was 7.89%.

Turning to `COc1cccc([C@@H]2Oc3ccc(Br)cc3C(=O)[C@@H]2OC(=O)Nc2cc(OC)c(OC)c(OC)c2)c1`, the “activity change, negative = inhibition” value is 1.88%.

In the case of `COC(=O)CCC(=O)OC1(C)C(=O)C2=CN(Cc3ccc(OC)cc3)C(c3ccc(OC)cc3)=CC2=C(Br)C1=O` (stereo not given), the “activity change, negative = inhibition” value was -26.1%.

Take `COC(=O)C1=C(C(=O)OC)[C@@H]2N(C)c3ccc(OC)cc3[C@@]23C[C@@H](C(=O)OC)N(S(=O)(=O)c2ccc4c(c2)OCCN4C)C3=N1`: the “activity change, negative = inhibition” value is -20.7%.

With `CCCCc1nc2c(c3c1C[C@H](C)OC3)CN(S(=O)(=O)c1ccc3c(c1)OCCN3C)CC2`, the “activity change, negative = inhibition” value is -17.4%.

With `CCN1C(=O)N[C@@H](c2cccc(F)c2)C(C(C)=O)=C1C`, the “activity change, negative = inhibition” value was -2.3%.

For the molecule `COC(=O)C1=C(C(=O)OC)[C@@H]2Nc3ccccc3[C@@]23C[C@@H](C(=O)OC)N(S(=O)(=O)c2cccs2)C3=N1`, the “activity change, negative = inhibition” value was -2.04%.

Regarding `COC/C=C/C1=CC2=CC(=O)C(C)(OC(=O)c3cnc4ccccc4n3)C(=O)C2=CN1Cc1ccc2c(c1)OCO2` (stereo not given), the “activity change, negative = inhibition” value was -4.16%.

Take `COC(=O)[C@@]1(C=C2c3ccc(F)cc3[C@@H](OC)[C@@H]2C)[C@@H]2CC=C[C@@H]21`: the “activity change, negative = inhibition” value was -16.1%.

On to `C[C@@H](c1ccccc1)N1C(=O)[C@@H]2[C@H]3[C@H](O)[C@H](O)CC(=NNC(=O)OCc4ccccc4)[C@@H]3CC[C@H]2C1=O`, for which the “activity change, negative = inhibition” value is -14.2%.

As for `CCCC[C@]12Cc3cc(OC)c(OC)cc3[C@H](O1)C1=C(O2)C(=O)c2ccccc2C1=O`, the Potency is 1510 nM (active).

Consider `CCOC(=O)OC[C@H]1O[C@H](c2ccccc2)C=C[C@H]1OC(=O)OCC`, for which the “activity change, negative = inhibition” value is -4.89%.

With `CC1(OC(=O)CCc2ccccc2)C(=O)C=C2C=C(c3ccc(C#N)cc3)N(Cc3ccco3)C=C2C1=O` (stereo not given), the “activity change, negative = inhibition” value was -22.5%.

As for `COC(=O)CCC(=O)OC1(C)C(=O)C2=CN(c3ccccc3)C(c3ccc(OC)cc3)=CC2=C(Br)C1=O` (stereo not given), the “activity change, negative = inhibition” value is -19.2%.

A short description of the next test: qHTS for Inhibitors of Plasmodium falciparum (HB3) proliferation (AID 504318).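 Further: 0% = DMSO vehicle and -100% = artemisinin control; nearly all actives have a fitted effect of over 60% in size.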 Conditions: P. falciparum HB3 in erythrocytes, SYBR Green DNA, 72 h; series mostly up to 7.21 µM; activity change, negative = inhibition: at the top concentration. The gist of the method: as §1
Turning to `C=CCNC(=O)N1CCc2nc(COc3ccccc3)c3c(c2C1)CO[C@@H](C)C3`, the “activity change, negative = inhibition” value is -1.71%.

With `C=CCN1c2ccccc2[C@]23C[C@@H](C(=O)OC)N(C(=O)C4CCC4)C2=NC(C(=O)OC)=C(C(=O)OC)[C@H]13`, the “activity change, negative = inhibition” value was -4.07%.

Regarding `CCCCc1nc2c(c3c1C[C@H](C)OC3)CN(C(=O)Cc1cccc(OC)c1)CC2`, the “activity change, negative = inhibition” value is -10.7%.

Take `COC(=O)[C@H]1[C@@H](C)N(Cc2ccccc2)C(=O)N[C@H]1c1ccccc1`: the “activity change, negative = inhibition” value is -2.76%.

With `C[C@@H]1C[C@](C)(C(=O)c2ccc3ccccc3c2)C=C1c1ccc2ccccc2c1`, the “activity change, negative = inhibition” value was -3.81%.

Turning to `COC(=O)[C@H]1[C@H](CCc2ccccc2)NC(=O)N(Cc2ccccc2)[C@@H]1C`, the “activity change, negative = inhibition” value was -7.09%.

As to `COC(=O)C1=C(C(=O)OC)[C@@H]2N(C)c3ccccc3[C@@]23C[C@@H](CO)N(C(=O)c2cc(C)oc2C)C3=N1`, the “activity change, negative = inhibition” value was -8.51%.

For the molecule `COc1ccc2c(c1)O[C@@H](c1cccc(C(F)(F)F)c1)[C@H](OC(=O)N[C@H]1CCCc3ccccc31)C2=O`, the “activity change, negative = inhibition” value is -15.6%.

With `C[C@H]1Cc2c(-c3ccccc3)nc3c(c2CO1)CN(C(=O)c1cc(I)ccc1F)CC3`, the “activity change, negative = inhibition” value is -8.2%.

In the case of `C=CC1=C2C=C(C3CC3)N(Cc3ccco3)C=C2C(=O)C(C)(OC(=O)c2ccco2)C1=O` (stereo not given), the “activity change, negative = inhibition” value is 4.65%.

With `CC(C)CON=C1C[C@@H](O)[C@@H](O)[C@@H]2[C@H]3C(=O)N(C4CCCCC4)C(=O)[C@@H]3CC[C@H]12`, the “activity change, negative = inhibition” value was -3.33%.

For `CCCNC(=O)N1C2=NC(C(=O)OC)=C(C(=O)OC)[C@@H]3Nc4ccccc4[C@]23C[C@H]1C(=O)OC`, the “activity change, negative = inhibition” value is 0.327%.

Regarding `O=C(C=Cc1ccc2c(c1)OCO2)c1ccccc1`, the “activity change, negative = inhibition” value is 0.409%.

Regarding `CCN1C(=O)N[C@H](c2ccc(Br)cc2)C(C(=O)OC)=C1C`, the “activity change, negative = inhibition” value is -0.655%.

In the case of `COC(=O)[C@@H](NC(=O)N1CCc2nc(-c3ccccc3)c3c(c2C1)CO[C@@H](C)C3)C(C)C`, the “activity change, negative = inhibition” value was -5.08%.

Regarding `COC(=O)CC=C[C@@H](C)[C@H](OC)c1cc(F)ccc1Br`, the “activity change, negative = inhibition” value is -5.48%.

`COC(=O)[C@@H]1[C@@H](C)N(CCc2cc(OC)c(OC)c(OC)c2)C(=O)N[C@H]1c1ccccc1`: the “activity change, negative = inhibition” value was -5.65%.

The nature of another test: qHTS for Inhibitors of Plasmodium falciparum (CP250) proliferation (AID 504320).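 Further: plate controls were DMSO vehicle for no effect and 0.29 µM artemisinin control for full effect.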 Conditions: P. falciparum CP250 in erythrocytes, SYBR Green DNA, 72 h; series mostly up to 6.7 µM; activity change, negative = inhibition: at the top concentration. In a few lines: as §1
(In qHTS, concentration-response curves come from the screen itself.)
For the molecule `COC(=O)C1=C(C(=O)OC)[C@@H]2Nc3ccccc3[C@@]23C[C@@H](C(=O)OC)N(C(=O)c2ccco2)C3=N1`, the “activity change, negative = inhibition” value was 2.56%.

Consider `C=CCNC(=O)N1CCc2nc(COc3ccccc3)c3c(c2C1)CO[C@@H](C)C3`, for which the “activity change, negative = inhibition” value is -1.95%.

With `COC(=O)N[C@@H](c1ccccc1)[C@]1(C(=O)OC)CCCC1=O`, the “activity change, negative = inhibition” value was -1.33%.

As for `COc1cccc([C@@H]2Oc3ccc(Br)cc3C(=O)[C@@H]2OC(=O)Nc2cc(OC)c(OC)c(OC)c2)c1`, the “activity change, negative = inhibition” value is -2.11%.
